Screens: PubChem BioAssay, The Scripps Research Institute Molecular Screening Center
A selection: hits, their analogues and other compounds. The true share with any hit is near 2.6%.
TCR CD3 inh: inhibitors of human TCR-CD3 interaction, primary screen, biochemical, fluorescence, TAMRA-labeled TCR probe; T-cell receptor (TCR); inhibition, % at 9.4 µM; hit rate 0.37% among 360,000; AID 651800, 2012; in the data active means inhibition above about 19%;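 further: recombinant mutant TCR 2C K166C tagged with TAMRA read by polarization; 0% = receptor in buffer alone and 100% = receptor with positive control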
Fam108B inh: mouse Fam108B serine hydrolase inhibitors, primary screen, counter-screen for RBBP9 inhibitor project, biochemical, fluorescence polarization | recombinant Fam108B, FP-Rh probe fluorescence polarization | inhibition, % at 9.51 µM | hit rate 0.33% among 300,000;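 active means inhibition above the screen mean inhibition plus 3 SD, computed separately per campaign, cut at about 18% in these data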;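 further: inhibitors lower polarization as less probe binds the enzyme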
PRMT1 inh: PRMT1 methyltransferase inhibitors, primary screen, biochemical, fluorescence polarization. Protein arginine N-methyltransferase 1 (Homo sapiens), Q99873. recombinant PRMT1, activity-based probe fluorescence polarization. inhibition, % at 2.79 µM. hit rate 1.3% among 370,000;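 active means inhibition above about 21% made by adding two undisclosed values, limit read from the data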
PME-1 primary: PME-1 inhibitors via competitive probe labeling, primary screen, biochemical, fluorescence polarization, FP-Rh probe, HTS; Protein phosphatase methylesterase 1 (Homo sapiens), Q9Y570; recombinant PME-1; inhibition, % at 5.9 µM; hit rate 0.53% among 320,000;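 active means inhibition above the campaign mean of all compounds plus 3 SD, cut at about 26% in these data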;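 further: competitive labeling of PME-1 active site by serine hydrolase directed probe; 0% = PME-1 with DMSO and 100% = wells lacking PME-1 enzyme; inhibitors block probe labeling so polarization falls and inhibition rises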
PAD4 FP inh: human PAD4 inhibitors, primary screen, biochemical, fluorescence polarization, 1536-well format; Protein-arginine deiminase type-4 (Homo sapiens), Q9UM07; hit rate 0.41% among 330,000; inhibition, % at 6.36 µM; recombinant PAD4, RCA probe fluorescence polarization;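 active means percent inhibition above a cutoff equal to the mean of all tested compounds plus 3 SD, cut at about 15% in these data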;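 further: 0% = PAD4 with RCA probe and DMSO and 100% = probe without PAD4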
Target sequence (Q9UM07 whole entry, looked up): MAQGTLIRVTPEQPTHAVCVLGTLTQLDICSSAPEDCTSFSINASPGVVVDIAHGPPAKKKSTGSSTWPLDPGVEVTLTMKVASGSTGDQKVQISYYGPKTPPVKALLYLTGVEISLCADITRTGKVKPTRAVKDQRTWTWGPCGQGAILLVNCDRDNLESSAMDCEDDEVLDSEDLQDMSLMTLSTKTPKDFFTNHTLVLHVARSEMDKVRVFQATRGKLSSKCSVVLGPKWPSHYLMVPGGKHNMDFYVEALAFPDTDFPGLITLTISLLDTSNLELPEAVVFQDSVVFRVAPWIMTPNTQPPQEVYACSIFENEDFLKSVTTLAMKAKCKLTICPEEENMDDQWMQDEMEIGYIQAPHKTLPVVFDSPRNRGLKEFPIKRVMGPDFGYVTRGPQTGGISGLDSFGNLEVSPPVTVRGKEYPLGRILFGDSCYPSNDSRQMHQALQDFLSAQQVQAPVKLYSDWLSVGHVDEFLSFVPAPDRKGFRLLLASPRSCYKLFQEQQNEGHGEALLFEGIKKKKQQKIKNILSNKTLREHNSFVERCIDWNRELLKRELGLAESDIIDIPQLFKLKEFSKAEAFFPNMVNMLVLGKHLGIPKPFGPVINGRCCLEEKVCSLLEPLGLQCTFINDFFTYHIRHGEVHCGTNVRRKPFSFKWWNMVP
SIAE primary: human SIAE inhibitors, primary screen, biochemical, fluorescence polarization, FP-Rh probe, 1536-well HTS. SIAE FP-Rh probe binding. inhibition, % at 9.66 µM. Sialate O-acetylesterase (Homo sapiens), Q9HAT2. hit rate 0.69% among 370,000;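 active means inhibition above a cutoff: mean of compounds within the control limits plus 3 SD of those, cut at about 17% in these data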;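 further: 0% = plate median of compound wells and 100% = probe without SIAE protein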
PRMT1 inh conf: PRMT1 methyltransferase inhibitors, confirmation, biochemical, fluorescence polarization, triplicate; shares compounds with PRMT1 inh; inhibition, % at 2.79 µM; AID 687036, 2013; hit rate 42% among 3,300; recombinant His-PRMT1, activity-based probe fluorescence polarization;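 active means mean inhibition across replicates above the hit cutoff derived for the earlier primary screen, cut at about 22% in these data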
An asterisk follows results filed as active; nt = no result shown.

SMILES	TCR CD3 inh	Fam108B inh	PRMT1 inh	PME-1 primary	PAD4 FP inh	SIAE primary	PRMT1 inh conf
O=CN1CCN(C2CC(=O)N(c3ccc(Br)cc3)C2=O)CC1 (centres undefined)	3.9	2.8	2.8	-2.9	-4.6	7.5	nt
O=C1NC[C@@H](CCCCN2CCN(Cc3ccccc3)C(=O)C2=O)N(CC2CCCCC2)C1=O	0.4	nt	4.1	nt	nt	10.9	nt
COCc1cc(N2CCN(C(=O)OC(C)(C)C)C[C@H]2C)ccc1N1CC[C@H](O)C1	3.5	nt	60.5*	nt	nt	11.5	1.4
COC(=O)[C@]12C[C@H](CC(=O)N3CCOCC3)C(=O)N(Cc3cccc4ccccc34)C1=C[C@H](C(C)(C)C)O[C@@H]2C	nt	nt	-4.3	nt	nt	1.4	nt
COC(=O)COc1ccc2c(c1)O/C(=C\c1ccco1)C2=O	-1.2	3.1	31.3*	-2.9	-5.8	1.3	1.3
CCN(CC)c1ccc(NS(=O)(=O)c2ccc(-c3ccc(=O)[nH]n3)o2)c(C)c1	1.4	-0.2	42.0*	7.8	0.4	9.2	2.9
CCCSC1=N/C(=C\C=C\c2ccco2)C(=O)S1	15.1	6.3	48.0*	0.3	-4.1	11.2	11.9
CC(=O)N(C)C1=C(N2CCOCC2)C(=O)c2ccccc2C1=O	nt	-0.9	nt	-0.1	-18.4	nt	nt
Cc1nn(C)c(Sc2ccccc2N)c1[N+](=O)[O-]	2.3	-0.6	70.6*	7.8	14.0	11.7	52.5*
O=C(O)CC(SCC(=O)Nc1ccccc1)C(=O)O (centres undefined)	-0.1	-2.0	-3.0	2.1	-2.9	2.5	nt
CC(C)C1CC(N(C)C)=CC(=S)N1 (centres undefined)	-0.1	nt	35.2*	nt	nt	4.8	1.1
Cc1ccc(/C=N/n2c(COc3ccccc3)n[nH]c2=S)s1	11.3	0.2	27.3*	2.6	1.2	10.1	3.6
COc1ccc(C[N+]2=C(N)N[C@@]3(C=C(C)Cn4c(=O)n(-c5ccccc5)c(=O)n43)C2)c(OC)c1	nt	nt	-3.3	nt	nt	11.2	nt
C=CCn1c(COc2ccccc2)nnc1SCC(=O)Nc1ccc(S(=O)(=O)Nc2cc(C)nc(C)n2)cc1	nt	nt	-1.0	nt	nt	7.8	nt
Cc1ccc(Cl)cc1-c1ccc(C=Nc2ccc(N3CCOCC3)cc2)o1	5.3	1.9	1.2	1.0	6.5	3.3	nt
Cc1ccc(Cc2c(-c3ccco3)nc3c(C)cc(Br)cn23)cc1	-3.1	nt	33.0*	nt	nt	-2.8	18.4
O=C1CC(N2CCC(O)(c3ccc(Br)cc3)CC2)C(=O)N1c1ccc(Cl)cc1 (centres undefined)	-4.5	-4.5	32.7*	-1.3	-8.0	-0.5	-0.5
CC(=O)c1ccc(S(=O)(=O)NCC(=O)NC(c2nc3ccccc3[nH]2)C(C)C)cc1 (centres undefined)	5.6	nt	33.9*	nt	3.2	-2.8	38.5*
Cc1c(NC(=O)C2CCCN(S(=O)(=O)c3ccc(C(C)(C)C)cc3)C2)c(=O)n(-c2ccccc2)n1C (centres undefined)	nt	nt	-0.2	nt	nt	1.6	nt
CCC1(CC)Cc2ccccc2C(CC(=O)N2CCOCC2)=N1	-3.3	0.2	35.2*	5.3	-0.5	1.1	30.8*
CCOc1ccc(N=C2NN=C(c3cc(C)n(CC4CCCO4)c3C)CS2)cc1 (centres undefined)	-4.5	-0.5	-0.7	0.5	-1.0	3.9	nt
CC(=O)Nc1ccc(SC[C@H](CC(C)C)N2CCN(CCc3ccccc3)CCC2=O)cc1	-11.7	2.0	40.2*	6.4	8.9	-3.7	40.2*
COC(=O)[C@]12C[C@H](CC(=O)N3CCN(C(=O)c4ccco4)CC3)C(=O)N(Cc3ccc(Cl)cc3Cl)C1=C[C@H](C(C)(C)C)O[C@@H]2C	nt	nt	4.8	nt	nt	-7.5	nt
O=C1SC(SCc2ccccc2)=N/C1=C\c1ccc(C(=O)O)cc1	8.7	-4.6	11.8	0.9	-6.3	-1.6	nt
COc1ccccc1Cc1c(-c2ccco2)nc2cc(C)c(Br)c(C)n12	1.8	nt	31.8*	nt	nt	4.2	24.5*
